This excerpt belongs to a sample that is enriched for hits.
Pf Dd2 inh = blocks in vitro growth of P. falciparum Dd2. Potency, µM (highest dose often 28.9 µM), most hits filed as inhibitors. AID 1347417. P. falciparum Dd2 growth, SYBR Green, 72 h. 120,000 tested, 4.3% active; active means well fitted inhibition curve with a large enough effect; further: nearly all actives have a fitted effect of over 65% in size
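Infected erythrocytes (Dd2, 0.3% parasitemia, 2.5% hematocrit final) are added to compound in RPMI-1640/Albumax II medium, grown 72 h at 37C in low oxygen, then lysed with saponin/Triton-X containing SYBR Green and read by fluorescence.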
Of the large screens only hits and unclear results are named; the others gave an inactive call.

CCNC(=O)[C@@H]1C[C@@H](NC(=O)Cn2nccc2C)CN1Cc1ccccn1	none
O=C1NC(=NC2CCCCC2)C2(CCCN(Cc3ccsc3)C2)N1c1cc(F)cc(F)c1 (stereo not drawn)	Pf Dd2 inh 7.9µM
CC(C)CN1C(=O)c2cccn2CC1C(=O)NCc1cccc(C(F)(F)F)c1 (stereo not drawn)	none
CC(C)N1CCC(O)(c2csc(CN3CC[C@@H](O)C3)n2)CC1	none
Cc1cc(C)c(Cn2c3ccccc3c3cnn(CC(=O)NC4CCCCCC4)c(=O)c32)c(C)c1	none
Cc1nnc2n1CCC(NC(=O)CC1=CCCCC1)CC2 (stereo not drawn)	none
CCC1Oc2ccc(NC(=O)c3ccccc3F)cc2CN(Cc2ccccc2F)C1=O (stereo not drawn)	Pf Dd2 inh 5.6µM
COCCCNC(=O)C1CCN(Cc2cc3ccccc3n2Cc2ccccc2C)CC1	none
O=C(NCCN1CCCCC1)c1ccc(Cn2c(SCc3ccccc3)nc3cccnc32)cc1	Pf Dd2 inh 5.01µM
CCn1nc(C)c(CNC(=O)C2CCN(C(=O)N3CC4CC(C3)[C@H]3CCCC(=O)N3C4)CC2)c1C (stereo partly drawn)	none
O=C(NC1CCCC1)c1cn(C2CCN(C(=O)c3cccnc3)CC2)nn1	none
COC(=O)c1c(NC(=O)c2ccc(S(=O)(=O)N3CCCC(C)C3)cc2)sc2c1CCN(C(C)C)C2 (stereo not drawn)	Pf Dd2 inh 8.9µM
Cc1ccc(C(=O)NCC2Cn3cccc3C(=O)N2C)cn1 (stereo not drawn)	none
CCC(=O)N1CCc2c(C(=O)Nc3ccc(OC)cc3OC)cccc21	none
O=C(NC1CCCCC1)N1CCC(c2noc(C3CC3)n2)C1 (stereo not drawn)	none
O=C(Nc1ccc(C2(C(=O)NCc3ccc4c(c3)OCO4)CCCCC2)cc1)C1CC1	Pf Dd2 inh 13µM
Cc1cnc(C(=O)N2CCC(c3noc(-c4ccncc4)n3)C2)cn1 (stereo not drawn)	none
O=C(c1ccc(F)cc1)N1CCC(N2CCCCCC2=O)CC1	none
CN(C)C(=O)N1CCCC1c1nnc2n1CCNC2 (stereo not drawn)	none
CC1(C)[C@H](Cc2cc(CN3CCCCC3)on2)C[C@@H]1NCc1ccccn1	none
COCC(=O)N[C@H]1C[C@@H](CO)N(Cc2ccc(Br)o2)C1	none
CCc1ccc(C(=O)c2cn(CC(=O)Nc3cccc(OC)c3)c3ccc(OC)cc3c2=O)cc1	Pf Dd2 inh 12.6µM
CNC(=O)[C@@H](C1CCCCC1)N1CCC[C@H]1C(=O)N1CCOCC1	none
O=C1c2cnc(-c3ccccc3)nc2OCCN1Cc1ccccc1	none
O=C(C[C@H]1NC(=O)c2ccccc2NC1=O)Nc1ccccc1Cl	none
Cc1cccc(CNC(=O)Cn2c(-c3cccs3)cc3ccccc32)c1	Pf Dd2 inh 11µM
O=C(N[C@@H]1CN(C(=O)Nc2ccc(OC(F)(F)F)cc2)CCC[C@H]1O)c1ccc(OCCN2CCOCC2)cc1	none
CC(C)(C)CC(=O)Nc1nc2c(s1)C[C@@H]1[C@](C)(CO)[C@H](O)CC[C@@]1(C)[C@@H]2CC(=O)O	none
O=C1CN(C(=O)c2ccc(S(=O)(=O)N3CCCC3)cc2)C(c2ccccc2)c2cc(F)ccc2N1 (stereo not drawn)	none
CN1[C@@H](CCC(=O)N2CCC(O)CC2)CNC(=O)[C@@H]2[C@H]1CCN2Cc1nc2ccccc2n1C	none
COCCOC1CCOC2(CCN(C(=O)C3(c4ccccc4)CC3)CC2)C1 (stereo not drawn)	none
O=C(Nc1nncs1)C1CC(=O)N(c2n[nH]c3cccc(F)c23)C1 (stereo not drawn)	none
Cc1cnc(C(=O)N2CCC(Cc3ccc(C(N)=O)cc3)CC2)cn1	none
O=C(c1ccccc1)N1CCC(Cc2nc(-c3ccncc3)n[nH]2)CC1	Pf Dd2 inh 1.3µM
CC(C)(C)C(=O)N1CC[C@@H](CC(=O)O)[C@@H](CC2=NCCc3cc(F)ccc32)C1	none
CCOc1ccc(-c2cn3c(n2)sc2cc(C(=O)NCCCN4CCCCC4)ccc23)cc1	Pf Dd2 inh 2.5µM
Cc1ccc(C(=O)NC2(C(F)(F)F)N=C(c3ccccc3)N(Cc3ccccc3)C2=O)cc1 (stereo not drawn)	none
O=C(c1ccc(-c2ccc(O)cc2)cc1)N1CCOC2(CNCCOC2)C1 (stereo not drawn)	none
COCCCNC(=O)Cn1cnc2sc(C)c(S(=O)(=O)N3CCN(c4ccccc4OC)CC3)c2c1=O	none
Cc1noc2c(-c3cccnc3NCCCn3ccnc3)cc(-c3ccccc3)nc12	Pf Dd2 inh 10µM
Cc1cc(C(=O)N(C)CC2CCCN(CCc3ccccc3F)C2)n[nH]1 (stereo not drawn)	none
CCCN1CCC2(CCN(C(=O)c3ccccc3F)CC2)Oc2ccccc21	none
CCOc1ccc(-c2cn3c(n2)sc2cc(C(=O)NC4CCCc5ccccc54)ccc23)cc1 (stereo not drawn)	none
O=C(Cn1ncc2c3ccccc3n(Cc3ccccc3F)c2c1=O)NCCc1ccc(Cl)cc1	none
COc1cc(NC(=O)CN2C(=O)NC3(CCCCC3)C2=O)cc(OC)c1OC	none
CN1C(=O)c2ccc(NC(=O)Cn3nc4c(cc3=O)CCCC4)cc2C1=O	none
O=C(c1cccc(Cl)c1)N1CCC2(CC1)C(=O)NCN2Cc1ccc(Cl)cc1	none
Cn1nccc1CCC(=O)N1CCN(C(=O)C2CCC2)[C@@H]2CS(=O)(=O)C[C@@H]21	none
OCCC1CN(CCOc2ccc(F)cc2)CCN1CC1CCCCC1 (stereo not drawn)	Pf Dd2 inh 8.9µM
COc1cccc(-c2cc3c(=O)n(CCNC(=O)c4cc(C)cc(C)c4)ccn3n2)c1	none
c1csc(-c2nc3ccccn3c2Nc2ccc3c(c2)OCCO3)c1	none
Cc1nc(C)c(C(=O)NCC(=O)N2CCCCCCNC(=O)CC2c2ccccc2)s1 (stereo not drawn)	none
O=C1CCN(S(=O)(=O)c2ccc3c(c2)CCC3)CCCC(c2nc(-c3cccnc3)no2)CCN1 (stereo not drawn)	none
Cc1cccc(NC(=O)c2c(NC(=O)c3ccccc3)sc3c2CCCC3)c1	none
O=C1CC2(CCN([S+](=O)([O-])c3ccccc3)CC2)Oc2ccccc2N1	none
O=C(NC1CCN(c2cc(-c3cccs3)[nH]n2)C1)c1ccc2[nH]ccc2c1 (stereo not drawn)	none
Cn1cc(CN2CCCC23CCN(c2ccnc4c(C(F)(F)F)cccc24)CC3)cn1	none
Cc1ccc(C2NC(=O)N(CC(=O)Nc3ccccc3F)C3=C2C(=O)OC3)cc1 (stereo not drawn)	none
O=C([C@@H]1C[C@H](F)CN1C(=O)c1cccs1)N1CCCCC1	none
CC(=O)N1CCc2nn(CC(=O)Nc3cccc(F)c3)c(=O)cc2C1	none
CCCN(CCC)C(=O)CC1=CSC2=NC(CC)=C(C(=O)OC)C(c3cccc(F)c3)N12 (stereo not drawn)	Pf Dd2 inh 2.2µM
COc1ccc(NC(=O)CCSc2nc(-c3ccco3)cc(C(F)(F)F)n2)cc1	none
CC(CNC(=O)Cn1c(-c2cccs2)cc2ccccc21)c1ccccc1 (stereo not drawn)	Pf Dd2 inh 11.2µM
Cc1cc(C)c2c(C(=O)N(C)Cc3nc(C)no3)cc(C)nc2c1	none
CN(CCN1CCOCC1)C(=O)c1cc(COc2cccc(F)c2)[nH]n1	none

Source: PubChem BioAssay
